Screening results (PubChem BioAssay)
In the library only some 0.45% were active in any assay of this set; here they are far more common.
MBNL1-CUG inh – MBNL1-poly(CUG) RNA binding inhibition | AID 2675 | Q9NR56 | hit rate 0.036% among 280,000 | TR-FRET MBNL1-His/biotin-(CUG)12 binding, 665/545 ratio | Potency, µM (doses to about 57.5 µM), for inactives: top-dose activity change, negative = inhibition, hits mostly inhibitors; active means well fitted inhibition curve with a large enough effect in the signal ratio, with a control signal flat, not every such curve was filed as active; inconclusive means small, poorly fitted or top-dose-only effect, or effect the other way, or a change in a side signal; inactive means no such curve, though single readings can be large or run the other way; the % refers to the signal ratio; further: potency means the concentration at half of the fitted maximal effect; on the % scale 0 is the no-effect control and ±100 the full control effect
Target sequence (Q9NR56 whole entry, looked up): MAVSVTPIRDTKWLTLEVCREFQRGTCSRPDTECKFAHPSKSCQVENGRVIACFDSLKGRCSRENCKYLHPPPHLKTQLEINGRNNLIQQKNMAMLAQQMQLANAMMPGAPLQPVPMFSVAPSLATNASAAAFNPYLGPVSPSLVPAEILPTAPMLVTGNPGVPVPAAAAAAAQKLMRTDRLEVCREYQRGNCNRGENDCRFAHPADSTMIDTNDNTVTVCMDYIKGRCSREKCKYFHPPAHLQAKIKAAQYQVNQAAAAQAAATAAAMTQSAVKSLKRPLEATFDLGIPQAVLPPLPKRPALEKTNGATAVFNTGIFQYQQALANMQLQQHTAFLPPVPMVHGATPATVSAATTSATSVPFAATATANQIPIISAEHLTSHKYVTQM
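TR-FRET readout: Ex 340 nm, 665/545 nm emission ratio, normalized to buffer-only (basal) and MBNL1-(CUG)12 controls. Complex of MBNL1-His with Biotin-(CUG)12, compounds 92 nM–58 uM, incubated 60 min at room temperature.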
Menin-MLL TR inh – inhibitors of human menin-MLL interaction, mutant MLL peptide | Menin + Texas Red MLL mutant peptide, fluorescence polarization | Potency, µM (highest dose often 61.6 µM), for inactives: at the top dose FP activity change, negative = inhibition, actives largely listed as inhibitors | hit rate 0.23% among 270,000; active means well fitted inhibition curve with a large enough effect in the polarisation, with a control signal flat, not every such curve was filed as active; inconclusive means small, poorly fitted or top-dose-only effect, or effect the other way, or a change in a side signal; inactive means no such curve, though single readings can be large or run the other way; the % refers to the polarisation; further: potency means the concentration at half of the fitted maximal effect; % of control where 0% means no effect
CXXC DNA block – inhibitors of human MLL CXXC domain-DNA interaction | Q03164 | MLL-CXXC / FITC-HOXA9 DNA fluorescence polarization | Potency, µM (doses to about 115 µM), inactives show top-dose activity change, negative = inhibition, actives largely listed as inhibitors | hit rate 0.037% among 290,000 | AID 2662; active means well fitted inhibition curve with a large enough effect in the polarisation, with a control signal flat, not every such curve was filed as active; inconclusive means small, poorly fitted or top-dose-only effect, or effect the other way, or a change in a side signal; inactive means no such curve, though single readings can be large or run the other way; the % refers to the polarisation; further: potency means the concentration at half of the fitted maximal effect
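Purified MLL-CXXC (added from a 7 uM solution) was preincubated 5 min at ambient with pinned compounds in 50 mM Tris-HCl pH 7.5, 50 mM NaCl, 1 mM DTT, 0.05% BSA. Fluorescein-labeled HOX-A9 DNA (50 nM solution) followed, 30 min, then polarization read.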
Akt phos inh – inhibitors of Akt phosphorylation; Neuro2A IGF-stimulated pAkt S473 HTRF, 20 min; hits give low values; AID 651550; activity change, % for hits at 50 µM; hit rate 0.32% among 360,000; in the data active means activity change below about -80%; inconclusive means mostly about -51% to -80%; further: on the % scale 0 is the no-effect control and ±100 the full control effect
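Single-point screen (50 µM final compound) in Neuro2A cells stimulated 20 min with 6 nM IGF at 37 deg C. After lysis, Ser473-phosphorylated Akt read by HTRF (ex 330 nm, em 615/665 nm) as the 665/615 ratio.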
S-ASM inh – human S-ASM enzyme inhibition; P17405; placental ASM, HMU-PC fluorogenic substrate, 60 min; Potency, µM (highest dose often 57.5 µM), inactives show at the highest dose activity change, negative = inhibition, hits mostly inhibitors; hit rate 0.006% among 340,000; AID 504937; active means well fitted inhibition curve with a large enough effect; inconclusive means small, poorly fitted or top-dose-only effect; inactive means no such curve, though single readings can be large or run the other way; further: potency means the concentration at half of the fitted maximal effect
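Human placenta-derived ASM enzyme was preincubated with compound for 10 minutes at room temperature, then given fluorogenic substrate HMU-PC0 (9 uM final) for 60 minutes at 37 °C; a pH 10 stop preceded fluorescence reading at Ex 386/Em 447 nm.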
Menin-MLL FL inh – menin-MLL binding inhibition, fluorescein peptide; Fluorescence polarization, fluorescein-MLL peptide displacement from menin; FP activity change, % at 61.4 µM; 290,000 tested, under 10 active; AID 1766; active means well fitted curve in the direction sought with a large enough effect in the polarisation, not every such curve was filed as active; inconclusive means small, poorly fitted or top-dose-only effect, or effect the other way, or a change in a side signal; inactive means no such curve, though single readings can be large or run the other way; the % refers to the polarisation; further: % of control where 0% means no effect
* = called active by the depositor; i = inactive; ? = inconclusive; · = no result given; [ ] = remark or other dose.

SMILES	MBNL1-CUG inh	Menin-MLL TR inh	CXXC DNA block	Akt phos inh	S-ASM inh	Menin-MLL FL inh
COC(=O)C1CCN(S(=O)(=O)c2ccc(Br)s2)CC1	·	·	·	i	3%	·
O=C(Nc1cccc(Cl)c1)Nn1cnnc1	25µM*	21%	?	i	5%	0
O=C(COC(=O)c1ccccc1NC(=O)c1ccco1)Nc1ccc2c(c1)OCO2	-19%	?	14%	-102%*	-2%	6
COc1ccc(OC)c(S(=O)(=O)NC(=O)C2(C)CCN2C(=O)c2ccco2)c1 (stereo not drawn)	·	·	·	i	·	·
COc1ccccc1N(CC(=O)NC1CCCCC1)C(=O)c1csnn1	-7%	12%	-6%	i	1%	-2
Cc1ccc(C2=CC(c3cccs3)n3nnnc3N2)cc1 (stereo not drawn)	-4%	?	-5%	i	5%	?
CCOc1ccccc1N(CC(=O)Nc1ccc(S(=O)(=O)N2CCOCC2)cc1)S(=O)(=O)c1ccccc1	-16%	-19%	3%	-127%*	0%	5
CCn1cnc2sc(C(=O)Oc3ccc(Br)cc3)c(C)c2c1=O	-6%	-41%	24%	i	-17%	-9
Cc1ccc(-n2cc3c(-c4cccc(Br)c4)nnc(C)c3n2)cc1	4%	8%	3%	-102%*	-13%	5
Cc1cc(NCCCn2ccnc2)n2ncc(-c3ccccc3)c2n1	-4%	0%	8%	-90%*	11%	?
Cc1c(NC(=O)OCc2ccccc2)c(=O)n(-c2ccccc2)n1C	2%	3%	-2%	i	2%	0
CCN1C(=O)C(O)(CC(=O)c2ccc(-n3cccc3)cc2)c2ccccc21 (stereo not drawn)	-2%	0%	-2%	i	-4%	3
COc1ccc(NS(=O)(=O)c2cccc(C(=O)N/N=C(\C)c3ccncc3)c2)cc1	·	-7%	12%	i	-3%	6
O=S(=O)(c1ccccc1)N1CCN(c2cc(-c3ccccc3)nc3ncnn23)CC1	?	2%	22%	-88%*	1%	16
Cc1cccc(CCNc2nc3ccccc3n3nnnc23)c1	9%	·	13%	-87%*	1%	0
Cc1nc(SCc2cccc(Oc3ccccc3)c2)n[nH]1	-14%	21%	6%	-112%*	3%	2
Cc1nc2cc(C(=O)OCC(=O)NC(C)C(C)C)ccc2n1-c1ccccc1 (stereo not drawn)	-8%	?	-4%	i	-2%	4
O=C(CSc1nc2ncccc2[nH]1)NC1CCCCC1	3%	25%	13%	i	1%	0
Cn1c(SCC(=O)Nc2ccc3cn[nH]c3c2)nnc1-c1cnccn1	-2%	9%	11%	-97%*	6%	-1
CCC(=O)Nc1ccccc1C(=O)OCC(=O)c1cccc2ccccc12	17%	13%	18%	-118%*	-9%	4
CCSc1nnc(NC(=O)c2ccc3ccccc3n2)s1	21%	-20%	-3%	-95%*	-2%	-6
O=C(O)COc1ccc(OCCNC[C@@H](O)COc2ccccc2)cc1	·	0%[24.8 µM]	·	·	·	-6
Cc1onc(-c2ccccc2Cl)c1C(=O)NCc1ccccn1	8%	15%	3%	i	3%	0
Cc1cc(C)cc(-n2nnnc2SCC(=O)Nc2nc(-c3ccc(F)cc3)cs2)c1	12%	35µM*	23%	i	0%	-1
CCc1ccc(OCCNC(=O)c2ccc(S(=O)(=O)N(C)C)cc2)cc1	-1%	-5%	0%	i	?	0
COC(=O)c1[nH]c(C)c(/C(O)=C2\C(=O)C(=O)N(CCN3CCOCC3)C2c2cccs2)c1C (stereo not drawn)	11%	-6%	4%	-96%*	-2%	-1
C/C(CCc1ccc2c(c1)OCO2)=N\NC(=O)c1ccccc1	10%	8%	16%	i	-3%	2
CC(C)Cc1nnc(NC(=O)CCC(=O)Nc2ccccc2F)s1	-8%	·	3%	i	1%	-2
